# Compound activity from PubChem.
# Only some compounds are listed: those with a hit (about 3.2% of all), similar ones and a draw of the others.
# USP2a block = USP2a (human) protease inhibition. O75604. USP2 core, Ub-CHOP2 coupled fluorogenic reporter, 485/531. Potency, µM (doses to about 38.3 µM), for inactives: at the top dose activity change, negative = inhibition, usual class: inhibitors. actives 0.01% (n = 330,000). AID 463254;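 also: potency is read from the fitted curve at half-maximal effect; plate controls were DMSO wells for no effect and full inhibition by NEM control for full effect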
#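 Cell-free coupled assay: 10nM USP2 core preincubated 30min RT with compound in Tris-HCl pH 8.0/CaCl2/CHAPS buffer, then 25nM Ub-CHOP2 and 25nM reporter substrate; fluorescence (Ex 485/Em 531) read after 60min RT, normalized to NEM inhibition, concentration-response curves fitted.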
# VDR inh = vitamin D3 receptor (human) inhibition. VDR-SRC2-3 peptide fluorescence polarization, 2 h. Potency, µM, for inactives: max response, negative = inhibition, most hits filed as inhibitors. actives 0.93% (n = 400,000); also: potency is read from the fitted curve at half-maximal effect
#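 Compounds are added to VDR with labelled SRC2-3 coactivator peptide and held 2 h at room temperature. Inhibition of the VDR–peptide interaction is then read as a change in fluorescence polarization.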
# USP1-UAF1 inh = USP1/UAF1 (human) deubiquitinase inhibition; O94782; recombinant USP1/UAF1, Ub-Rhodamine cleavage fluorescence; Potency, µM (highest dose often 57.1 µM), inactives show at the highest dose activity change, negative = inhibition, usual class: inhibitors; actives 0.23% (n = 390,000); AID 743255; also: potency is read from the fitted curve at half-maximal effect; nearly all actives have a fitted effect of over 60% in size
# Target sequence (O94782 whole entry, looked up): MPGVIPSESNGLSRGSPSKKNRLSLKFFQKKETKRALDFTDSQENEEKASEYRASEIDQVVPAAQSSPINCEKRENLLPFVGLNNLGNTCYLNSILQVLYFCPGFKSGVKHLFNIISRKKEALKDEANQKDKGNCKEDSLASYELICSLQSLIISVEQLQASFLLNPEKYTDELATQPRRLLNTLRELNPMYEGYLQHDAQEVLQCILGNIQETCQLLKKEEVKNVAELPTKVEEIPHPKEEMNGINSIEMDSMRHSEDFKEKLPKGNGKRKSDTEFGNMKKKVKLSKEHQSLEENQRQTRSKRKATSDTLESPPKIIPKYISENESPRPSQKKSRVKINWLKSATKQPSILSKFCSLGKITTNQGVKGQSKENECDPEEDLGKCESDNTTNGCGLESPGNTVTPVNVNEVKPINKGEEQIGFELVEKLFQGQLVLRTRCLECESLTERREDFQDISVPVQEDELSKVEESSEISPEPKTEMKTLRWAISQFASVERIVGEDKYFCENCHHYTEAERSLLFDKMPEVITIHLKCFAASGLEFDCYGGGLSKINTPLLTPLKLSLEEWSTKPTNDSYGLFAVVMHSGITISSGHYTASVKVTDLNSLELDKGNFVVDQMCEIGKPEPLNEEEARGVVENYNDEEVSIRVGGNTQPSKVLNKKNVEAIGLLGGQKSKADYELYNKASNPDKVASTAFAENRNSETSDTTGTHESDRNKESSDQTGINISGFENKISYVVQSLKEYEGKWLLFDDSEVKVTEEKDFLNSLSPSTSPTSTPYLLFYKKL
#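 High-throughput fluorogenic screen: 1nM USP1/UAF1 complex, Ub-Rho substrate 150nM final, 50mM HEPES pH 7.8 with 0.5mM EDTA, 0.1 mg/ml BSA, 1mM TCEP and 0.01% Tween-20.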
# PLK1 PBD block = inhibitors of human PLK1 polo-box domain binding; Plk1 PBD binding of FITC phosphopeptide, fluorescence polarization; Potency, µM, for inactives: max response, negative = inhibition, usual class: inhibitors; actives 2.8% (n = 360,000); AID 720504; also: potency is read from the fitted curve at half-maximal effect; series mostly up to about 57 µM; nearly all actives have a fitted effect of over 65% in size
# GALK inh = blocks human galactokinase activity; P51570; Purified GALK, Kinase-Glo residual ATP luminescence; Potency, µM (top dose mostly 57.5 µM), without a hit: at the highest dose activity change, negative = inhibition, most hits filed as inhibitors; actives 0.007% (n = 270,000); AID 1868; also: potency is read from the fitted curve at half-maximal effect
#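 ATP-depletion format; final 35 uM ATP, 100 uM D-galactose, 5 nM enzyme; pH 8.0 HEPES/Mg2+ buffer; 60 min RT; luminescence read 10 min after detection reagent.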
# FBPA coupling cs = coupling enzyme interference in Giardia aldolase counter-screen. AID 2472. actives 0.67% (n = 290,000). activity change, negative = inhibition, % at 58.2 µM, hits read low. coupling enzyme system counterscreen, AmpLite Red fluorescence; in the data active = activity change below about -30%
#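 Coupling enzymes only (glyceraldehyde-3-phosphate) + compound, at 57.5 uM final, 10 min RT; add substrate/coupling/AmpLite Red mix, 20 min RT; fluorescence ex 525/em 598 nm. Actives flag coupling-system interference.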
# * = called active by the depositor; ? = inconclusive; . = no result given; ! = a repeat was not active. Unless noted, calls follow the shape of the dose curve; as a rule, active = well fitted curve in the direction sought with a large enough effect; inconclusive = small, poorly fitted or top-dose-only effect, or another doubt; inactive = no such curve, though single readings can be large; an effect the other way counts as inactive or inconclusive. Unless noted, % is scaled to controls: 0 for no effect and ±100 for the full control effect.
SMILES,USP2a block,VDR inh,USP1-UAF1 inh,PLK1 PBD block,GALK inh,FBPA coupling cs
CCOCCCNC(=O)c1c(N)n(-c2ccc3c(c2)OCO3)c2nc3ccccc3nc12,-3%,-11%,-5%,-4%,8%,-35*
CCCCCCc1nnc(NC(=O)OCC)s1,-2%,8%,6%,-11%,0%,2
CCOc1ccccc1NC(=O)NCCC1=CCCCC1,1%,-9%,-9%,-15%,-2%,-1
CN(C)S(=O)(=O)Nc1cc(Cl)cc(Cl)c1,-1%,7%,?,30µM*,0%,0
Cc1cccc(NC(=O)CN(C)S(=O)(=O)c2cccs2)c1,4%,7%,?,1%,-3%,-1
COc1ccc(S(=O)(=O)CCC(=O)N2CCN(c3ccc(F)cc3)CC2)cc1,2%,-3%,-14%,0%,-1%,1
COc1ccc2c(c1)CC/C(=C\c1ccc(C)o1)C2=O,5%,-28%,?,-5%,-2%,-16
CC1(C)CC(=O)C(C(C2=C(O)CC(C)(C)CC2=O)c2ccc(Cl)c([N+](=O)[O-])c2)C(=O)C1 (centres undefined),3%,0%,-9%,-11%,3%,5
O=C(NCc1ccco1)C(=S)N1CCCC1,-1%,-1%,-12%,-7%,9%,-2
O=S(=O)(c1ccccc1)N1N=C(c2ccccc2)CC1c1ccccc1 (centres undefined),9%,-11%,-16%,-9%,1%,2
CCOc1ccc(OCC)c(NC(=O)C2CCN(S(=O)(=O)c3ccc4c(c3)CC(C)N4C(C)=O)CC2)c1 (centres undefined),-18%,-7%,-10%,30µM*,-1%,.
CCCCn1c(SCC(N)=O)nc2ccc(N3CCOCC3)cc2c1=O,-6%,-10%,-17%,-7%,-2%,-40*
O=C(O)c1ccc(CSc2nc3c(c(=O)[nH]2)CCC3)cc1,.,.,.,-2%,.,.
O=C1C=CC2(C=C1)O[C@H](Cc1ccccc1)[C@@H](Cc1ccccc1)O2,.,14µM*,-20%,9.5µM*,.,.
Cc1cc(-c2ccco2)n2c(nc3ccccc32)c1C#N,1%,-20%,-16%,11µM*,-1%,3
Cc1ccc(/C=N/NC(=O)Cc2ccc(O)cc2)s1,-1%,1%,-10%,-18%,-2%,3
CCCCn1c(SCC(=O)Nc2cccc(OC)c2)nc2ccc(N3CCOCC3)cc2c1=O,-9%,-9%,-27%,-15%,0%,-32*
COC(=O)c1ccc(CN2CCCC(CCC(=O)NCc3ccc(C)o3)C2)cc1 (centres undefined),1%,-1%,?,24µM*,-2%,-5
CCc1noc(C)c1C(=O)N1CCCC(C(=O)c2ccc(OC)c(F)c2)C1 (centres undefined),4%,1%,4%,-5%,-2%,0
CCn1cc(/C=C(\NC(=O)c2cc(OC)c(OC)c(OC)c2)C(=O)N2CCOCC2)c2ccccc21,.,.,-15%,7%,.,.
COc1ccc(C(CNC(=O)COc2ccccc2C)N2CCOCC2)cc1 (centres undefined),-1%,-7%,-1%,5%,.,.
CCOC(=O)c1c(C)[nH]c(C(=O)COC(=O)[C@H](C)N2C(=O)C3CCCCC3C2=O)c1C (some centres undefined),.,-9%,-3%,-6%,.,.
CCN(Cc1ccncc1)S(=O)(=O)c1ccc(C(C)=O)cc1,1%,?,-16%,19µM*,4%,-11
CN(C)c1nc(-c2cccc(C#N)c2)nc2ccccc12,.,-27%,.,.,.,-2
COCCNC(=O)C1(C)CCCN(C(=O)c2cccc3ccccc23)C1 (centres undefined),.,.,.,-10%,.,.
SMILES,USP2a block,VDR inh,USP1-UAF1 inh,PLK1 PBD block,GALK inh,FBPA coupling cs
CCOC(=O)c1c(C)n(C)c2cc(-c3cccc(C(F)(F)F)c3)c(O)cc12,2%,-16%,-3%,-9%,1%,0
O=C(Oc1ccc(Br)cc1C(=S)N1CCCC1)c1ccccc1F,-1%,-14%,-25%,27µM*,1%,0
COc1cc(C)c(/C=C/C(C)=C/C=C/C(C)=C/C(=O)O)c(C)c1C,.,45µM*!,-33%,30µM*,.,.
COc1ccc(OCC(=O)O/N=C(\N)Cc2ccc(Cl)cc2)cc1,3%,-4%,0%,-15%,0%,-1
COc1ccc(NC(=O)CSc2nc3nc(-c4cccs4)cc(C(F)(F)F)c3c(=O)[nH]2)c(OC)c1,0%,-7%,-6%,27µM*,0%,12
CCN(CC)c1ccc(NC(=O)CCS(=O)(=O)c2ccc(Br)cc2)c(C)c1,2%,7%,-18%,27µM*,.,3
NS(=O)(=O)c1ccc(CNC(=O)CNC(=O)Cc2ccccc2)cc1,-1%,-16%,-2%,-5%,-2%,2
COc1ccc2cc3c(N)nn(C(=O)c4ccc(F)cc4Cl)c3nc2c1,.,-13%,-26%,.,.,.
CCC(C(=O)NC1C(=O)N2C(C(=O)O)=C(CSc3nnc(C)s3)CSC12)c1ccccc1 (centres undefined),1%,?,-15%,24µM*,.,.
Cc1ccc(CNC(=O)CCS(=O)(=O)c2ccc3c(c2)NC(=O)CO3)cc1,4%,-15%,-10%,27µM*,-1%,-3
COc1ccc(Cl)cc1NC(=O)Cn1ncc2c3ccccc3n(C)c2c1=O,.,3%,-8%,.,.,.
CCN1C(=NCc2cc(OC)c(OC)c(OC)c2)N[C@@H](c2ccccc2)C(C(=O)OC)=C1C,0%,?,12%,24µM*,.,0
C=CCSc1nc2c(c(=O)[nH]c(=O)n2C)n1CC,-1%,-16%,-5%,24µM*,1%,0
O=C(CSCc1ccc(Cl)cc1)Nc1ccc(O)cc1C(=O)O,-1%,-4%,0%,-12%,3%,13
CCOc1nc(NC2CCCC2)nc(N2CCC(C)CC2)n1,1%,79µM*,-23%,19µM*,-5%,2
